Measured values published in the supplement of paper PMC11732987, “Enantioselective OTUD7B fragment discovery through chemoproteomics screening and high-throughput optimisation” (Communications Chemistry, 2025).

Experiments:
Assay in all cases: log2 ratio of Biotin-Ahx-Ub-VS probe labelling (fragment/DMSO); higher = less target engagement (more negative = stronger competition), active = hit call of the paper (q ≤ 0.05, log2 ratio ≤ -1)
Conditions in all cases: compound concentration: 200 uM; treatment time: 3 h
[1] = target: T1, USP42 (UniProt Q9H9J4)
T1 sequence (whole entry): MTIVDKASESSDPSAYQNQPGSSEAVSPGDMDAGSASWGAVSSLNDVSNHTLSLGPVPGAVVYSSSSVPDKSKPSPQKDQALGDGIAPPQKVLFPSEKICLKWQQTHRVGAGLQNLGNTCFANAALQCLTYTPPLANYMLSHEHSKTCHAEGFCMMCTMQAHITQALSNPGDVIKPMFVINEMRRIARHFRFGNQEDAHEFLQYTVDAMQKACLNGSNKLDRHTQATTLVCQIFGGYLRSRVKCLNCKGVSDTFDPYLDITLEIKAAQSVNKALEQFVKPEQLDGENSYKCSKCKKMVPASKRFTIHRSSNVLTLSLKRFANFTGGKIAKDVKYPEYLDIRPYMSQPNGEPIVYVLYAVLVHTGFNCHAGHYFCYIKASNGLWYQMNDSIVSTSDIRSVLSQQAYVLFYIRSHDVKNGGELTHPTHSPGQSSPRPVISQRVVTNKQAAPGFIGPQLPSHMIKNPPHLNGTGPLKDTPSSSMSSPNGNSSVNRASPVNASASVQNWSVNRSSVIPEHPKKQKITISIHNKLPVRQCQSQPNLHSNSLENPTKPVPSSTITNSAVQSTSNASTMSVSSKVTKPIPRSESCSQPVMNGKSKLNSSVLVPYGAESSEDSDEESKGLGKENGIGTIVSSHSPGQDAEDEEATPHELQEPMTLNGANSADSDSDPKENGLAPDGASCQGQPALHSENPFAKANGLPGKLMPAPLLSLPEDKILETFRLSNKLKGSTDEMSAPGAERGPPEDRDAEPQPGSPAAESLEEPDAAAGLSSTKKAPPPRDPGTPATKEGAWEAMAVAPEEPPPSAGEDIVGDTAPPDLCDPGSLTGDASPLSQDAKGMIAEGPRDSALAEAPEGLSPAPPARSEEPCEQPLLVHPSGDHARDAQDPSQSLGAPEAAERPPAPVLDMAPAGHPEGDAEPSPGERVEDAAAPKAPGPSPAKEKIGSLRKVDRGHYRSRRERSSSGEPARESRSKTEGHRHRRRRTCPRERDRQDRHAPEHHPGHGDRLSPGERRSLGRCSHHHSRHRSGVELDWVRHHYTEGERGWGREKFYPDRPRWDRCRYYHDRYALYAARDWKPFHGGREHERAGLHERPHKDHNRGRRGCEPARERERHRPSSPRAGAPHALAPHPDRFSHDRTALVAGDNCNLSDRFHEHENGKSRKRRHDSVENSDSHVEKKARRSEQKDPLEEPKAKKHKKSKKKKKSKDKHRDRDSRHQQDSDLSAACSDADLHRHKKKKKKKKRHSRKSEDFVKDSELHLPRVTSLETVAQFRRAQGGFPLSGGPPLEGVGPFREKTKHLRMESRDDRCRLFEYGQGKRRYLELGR
Summary of the method: (§1)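 Labelling with Biotin-Ahx-Ub-VS (0.5 µM final, 1 h) followed a 3 h triplicate treatment of HEK293T lysate (495 µg per sample, Tris/CHAPS/IGEPAL buffer with protease inhibitors) with fragment at 200 µM or vehicle. Labelled DUBs were NeutrAvidin-enriched, digested with LysC and trypsin, and run by diaPASEF LC-MS/MS. The values, average log2 fragment/vehicle ratios by unpaired t-test, come from global-median-normalised Spectronaut label-free quantities. Proteins with ≥2 unique peptides were used.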

[2] = target: USP46 (UniProt P62068)
Summary of the method: as §1

[3] = target: T2, USP47 (UniProt Q96K76)
T2 sequence (whole entry): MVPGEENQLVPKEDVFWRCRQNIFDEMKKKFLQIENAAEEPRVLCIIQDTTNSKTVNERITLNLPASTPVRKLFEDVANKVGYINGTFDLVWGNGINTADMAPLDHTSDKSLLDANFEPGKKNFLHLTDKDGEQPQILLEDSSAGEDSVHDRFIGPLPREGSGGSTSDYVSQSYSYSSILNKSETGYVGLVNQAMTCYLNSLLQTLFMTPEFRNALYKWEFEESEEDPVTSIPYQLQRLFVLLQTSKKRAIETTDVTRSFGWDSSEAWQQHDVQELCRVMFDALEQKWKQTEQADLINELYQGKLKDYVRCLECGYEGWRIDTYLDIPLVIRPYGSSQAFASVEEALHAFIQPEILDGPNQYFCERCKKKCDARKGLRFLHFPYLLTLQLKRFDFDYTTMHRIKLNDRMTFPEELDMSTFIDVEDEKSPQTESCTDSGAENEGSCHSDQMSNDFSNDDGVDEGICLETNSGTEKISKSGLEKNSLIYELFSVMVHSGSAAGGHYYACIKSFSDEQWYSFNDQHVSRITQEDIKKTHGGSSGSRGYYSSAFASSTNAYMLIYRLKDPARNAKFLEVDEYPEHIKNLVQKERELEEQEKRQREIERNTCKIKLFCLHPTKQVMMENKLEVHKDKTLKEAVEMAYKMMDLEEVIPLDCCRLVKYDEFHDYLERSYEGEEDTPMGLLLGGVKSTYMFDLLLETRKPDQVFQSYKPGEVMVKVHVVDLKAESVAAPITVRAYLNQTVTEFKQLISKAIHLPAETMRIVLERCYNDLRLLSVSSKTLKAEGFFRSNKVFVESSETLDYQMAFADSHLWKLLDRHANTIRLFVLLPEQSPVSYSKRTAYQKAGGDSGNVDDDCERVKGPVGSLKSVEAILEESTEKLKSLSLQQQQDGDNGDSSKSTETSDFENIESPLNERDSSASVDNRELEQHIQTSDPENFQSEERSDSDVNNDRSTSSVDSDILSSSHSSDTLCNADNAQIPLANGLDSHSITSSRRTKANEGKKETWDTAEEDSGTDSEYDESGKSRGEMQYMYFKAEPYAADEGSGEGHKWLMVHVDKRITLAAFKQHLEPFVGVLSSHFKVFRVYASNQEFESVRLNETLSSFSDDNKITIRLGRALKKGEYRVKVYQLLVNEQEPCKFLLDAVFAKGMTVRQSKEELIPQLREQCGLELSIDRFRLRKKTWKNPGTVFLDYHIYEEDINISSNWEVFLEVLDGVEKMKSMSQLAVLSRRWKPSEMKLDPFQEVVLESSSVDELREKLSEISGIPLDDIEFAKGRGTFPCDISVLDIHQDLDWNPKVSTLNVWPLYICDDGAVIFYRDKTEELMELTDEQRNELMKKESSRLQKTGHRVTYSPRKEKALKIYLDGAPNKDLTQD
Summary of the method: as §1

[4] = target: T3, USP48 (UniProt Q86UV5)
T3 sequence (whole entry): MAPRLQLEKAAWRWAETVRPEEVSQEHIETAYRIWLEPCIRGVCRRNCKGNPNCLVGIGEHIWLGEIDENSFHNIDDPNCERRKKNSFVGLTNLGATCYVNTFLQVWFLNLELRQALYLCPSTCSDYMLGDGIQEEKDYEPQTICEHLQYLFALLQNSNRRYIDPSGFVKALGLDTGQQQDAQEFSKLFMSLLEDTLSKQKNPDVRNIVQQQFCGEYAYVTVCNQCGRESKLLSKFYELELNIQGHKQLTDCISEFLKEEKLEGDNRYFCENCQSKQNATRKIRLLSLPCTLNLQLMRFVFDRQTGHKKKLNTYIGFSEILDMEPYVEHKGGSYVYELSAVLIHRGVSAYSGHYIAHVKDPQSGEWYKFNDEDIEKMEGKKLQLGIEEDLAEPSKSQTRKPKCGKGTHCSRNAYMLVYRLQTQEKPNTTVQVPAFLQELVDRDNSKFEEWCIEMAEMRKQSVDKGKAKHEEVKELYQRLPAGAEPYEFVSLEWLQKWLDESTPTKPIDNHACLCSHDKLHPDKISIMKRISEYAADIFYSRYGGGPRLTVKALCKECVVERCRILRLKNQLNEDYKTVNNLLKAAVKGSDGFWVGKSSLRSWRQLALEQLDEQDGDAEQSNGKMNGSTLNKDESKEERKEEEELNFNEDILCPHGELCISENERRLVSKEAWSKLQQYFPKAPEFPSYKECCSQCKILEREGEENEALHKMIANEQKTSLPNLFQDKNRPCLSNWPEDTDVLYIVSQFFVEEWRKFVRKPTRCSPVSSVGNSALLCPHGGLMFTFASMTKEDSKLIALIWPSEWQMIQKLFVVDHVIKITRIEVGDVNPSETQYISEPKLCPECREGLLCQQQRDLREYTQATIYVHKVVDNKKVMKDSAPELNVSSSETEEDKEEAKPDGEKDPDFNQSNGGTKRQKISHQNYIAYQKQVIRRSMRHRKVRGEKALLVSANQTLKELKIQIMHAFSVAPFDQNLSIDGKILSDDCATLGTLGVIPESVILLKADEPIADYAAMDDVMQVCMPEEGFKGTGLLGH
Summary of the method: as §1

[5] = target: T4, USP5 (UniProt P45974)
T4 sequence (whole entry): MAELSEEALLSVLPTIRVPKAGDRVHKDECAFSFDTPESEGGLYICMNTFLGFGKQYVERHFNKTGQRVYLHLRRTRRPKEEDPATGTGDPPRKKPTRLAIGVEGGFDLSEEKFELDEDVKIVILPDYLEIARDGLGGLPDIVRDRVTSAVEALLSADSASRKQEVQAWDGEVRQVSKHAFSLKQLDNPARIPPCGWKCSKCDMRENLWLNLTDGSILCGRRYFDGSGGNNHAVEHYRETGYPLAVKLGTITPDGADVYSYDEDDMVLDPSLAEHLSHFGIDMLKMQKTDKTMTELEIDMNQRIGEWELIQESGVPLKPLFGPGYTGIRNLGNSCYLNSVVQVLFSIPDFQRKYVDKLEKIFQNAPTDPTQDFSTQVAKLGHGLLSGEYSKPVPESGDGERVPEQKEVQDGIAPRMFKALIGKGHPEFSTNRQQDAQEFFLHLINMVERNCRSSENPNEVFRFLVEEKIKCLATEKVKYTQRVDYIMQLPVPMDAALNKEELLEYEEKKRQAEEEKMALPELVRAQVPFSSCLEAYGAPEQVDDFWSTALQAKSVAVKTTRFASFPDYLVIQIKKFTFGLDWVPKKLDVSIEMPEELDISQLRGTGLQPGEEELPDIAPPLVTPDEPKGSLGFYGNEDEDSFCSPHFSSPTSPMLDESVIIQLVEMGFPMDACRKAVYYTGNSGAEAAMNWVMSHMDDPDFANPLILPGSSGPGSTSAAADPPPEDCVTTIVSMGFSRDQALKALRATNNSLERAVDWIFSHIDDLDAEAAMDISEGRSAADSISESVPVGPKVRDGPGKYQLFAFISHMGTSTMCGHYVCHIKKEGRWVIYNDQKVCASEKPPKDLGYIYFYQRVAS
Summary of the method: as §1

[6] = target: USP54 (UniProt Q70EL1)
Summary of the method: as §1

[7] = target: USP7 (UniProt Q93009)
Summary of the method: as §1

[8] = target: T5, USP8 (UniProt P40818)
T5 sequence (whole entry): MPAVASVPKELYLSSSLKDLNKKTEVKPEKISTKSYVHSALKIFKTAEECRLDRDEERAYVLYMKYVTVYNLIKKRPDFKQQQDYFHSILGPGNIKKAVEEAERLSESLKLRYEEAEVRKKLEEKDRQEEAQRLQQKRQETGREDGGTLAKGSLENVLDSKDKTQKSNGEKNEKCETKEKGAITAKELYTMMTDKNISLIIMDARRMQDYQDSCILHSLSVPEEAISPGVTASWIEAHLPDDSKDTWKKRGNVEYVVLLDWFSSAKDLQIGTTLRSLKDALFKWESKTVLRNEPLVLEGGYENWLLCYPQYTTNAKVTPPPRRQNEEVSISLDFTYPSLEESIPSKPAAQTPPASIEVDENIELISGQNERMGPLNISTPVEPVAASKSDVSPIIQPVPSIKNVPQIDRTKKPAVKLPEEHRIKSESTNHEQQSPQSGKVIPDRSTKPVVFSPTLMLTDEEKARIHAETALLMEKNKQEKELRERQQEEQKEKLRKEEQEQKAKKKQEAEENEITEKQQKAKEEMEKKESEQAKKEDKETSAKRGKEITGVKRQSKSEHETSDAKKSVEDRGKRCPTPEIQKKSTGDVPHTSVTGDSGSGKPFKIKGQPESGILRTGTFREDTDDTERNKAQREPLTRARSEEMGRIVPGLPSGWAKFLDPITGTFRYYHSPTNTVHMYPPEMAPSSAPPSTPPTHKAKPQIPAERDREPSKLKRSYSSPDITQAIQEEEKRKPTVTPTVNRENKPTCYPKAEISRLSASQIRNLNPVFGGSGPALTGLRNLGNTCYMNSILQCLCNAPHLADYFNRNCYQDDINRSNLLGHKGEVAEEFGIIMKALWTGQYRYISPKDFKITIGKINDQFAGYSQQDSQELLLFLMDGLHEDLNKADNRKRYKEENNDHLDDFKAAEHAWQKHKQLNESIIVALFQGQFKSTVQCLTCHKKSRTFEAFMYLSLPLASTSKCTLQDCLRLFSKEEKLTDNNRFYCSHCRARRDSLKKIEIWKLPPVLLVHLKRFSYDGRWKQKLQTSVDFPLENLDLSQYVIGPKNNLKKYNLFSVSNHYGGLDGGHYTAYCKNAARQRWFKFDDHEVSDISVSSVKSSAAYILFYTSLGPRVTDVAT
Summary of the method: as §1

[9] = target: USP9X (UniProt Q93008)
Summary of the method: as §1

[10] = target: UniProt O00487
Summary of the method: as §1

Measured: log2 ratio of Biotin-Ahx-Ub-VS probe labelling

USP7, sequence (Q93009 whole entry, looked up): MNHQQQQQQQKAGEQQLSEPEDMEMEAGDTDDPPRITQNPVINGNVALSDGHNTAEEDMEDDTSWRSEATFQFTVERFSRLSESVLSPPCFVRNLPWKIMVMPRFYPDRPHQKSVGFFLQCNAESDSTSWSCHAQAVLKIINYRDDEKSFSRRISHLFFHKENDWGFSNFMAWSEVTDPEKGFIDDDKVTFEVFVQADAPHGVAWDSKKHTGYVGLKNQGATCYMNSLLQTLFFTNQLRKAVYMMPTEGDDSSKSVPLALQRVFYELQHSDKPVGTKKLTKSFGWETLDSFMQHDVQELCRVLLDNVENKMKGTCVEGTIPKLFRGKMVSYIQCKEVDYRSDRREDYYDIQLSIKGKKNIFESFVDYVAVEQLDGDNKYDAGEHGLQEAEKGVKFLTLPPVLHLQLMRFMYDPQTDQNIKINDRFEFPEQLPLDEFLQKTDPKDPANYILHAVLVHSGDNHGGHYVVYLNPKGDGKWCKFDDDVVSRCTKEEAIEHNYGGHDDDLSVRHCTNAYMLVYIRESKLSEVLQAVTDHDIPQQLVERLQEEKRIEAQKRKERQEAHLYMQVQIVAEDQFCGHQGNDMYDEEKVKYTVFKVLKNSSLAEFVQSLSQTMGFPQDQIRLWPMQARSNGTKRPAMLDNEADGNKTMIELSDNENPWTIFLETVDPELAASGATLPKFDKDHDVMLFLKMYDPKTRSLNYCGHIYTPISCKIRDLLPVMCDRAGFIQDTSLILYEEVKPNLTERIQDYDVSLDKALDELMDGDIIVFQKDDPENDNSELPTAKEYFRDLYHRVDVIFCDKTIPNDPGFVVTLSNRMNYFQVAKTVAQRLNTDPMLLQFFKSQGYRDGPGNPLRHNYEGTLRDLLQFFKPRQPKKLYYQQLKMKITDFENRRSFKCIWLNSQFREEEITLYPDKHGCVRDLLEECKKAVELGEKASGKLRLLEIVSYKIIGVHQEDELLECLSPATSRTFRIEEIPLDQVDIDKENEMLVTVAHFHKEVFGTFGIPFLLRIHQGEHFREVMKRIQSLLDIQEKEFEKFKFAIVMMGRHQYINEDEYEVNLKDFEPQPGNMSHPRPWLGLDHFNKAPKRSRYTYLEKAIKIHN
UniProt O00487, sequence (O00487 whole entry): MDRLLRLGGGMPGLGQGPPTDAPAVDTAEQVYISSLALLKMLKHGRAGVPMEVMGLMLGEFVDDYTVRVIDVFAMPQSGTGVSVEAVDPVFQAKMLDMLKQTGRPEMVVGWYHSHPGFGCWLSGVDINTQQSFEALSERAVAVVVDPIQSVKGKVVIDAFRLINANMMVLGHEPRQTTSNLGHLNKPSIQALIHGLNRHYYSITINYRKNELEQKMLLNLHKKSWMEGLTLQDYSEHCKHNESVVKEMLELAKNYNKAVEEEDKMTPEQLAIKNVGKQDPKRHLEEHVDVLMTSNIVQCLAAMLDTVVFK
USP54, sequence (Q70EL1 whole entry): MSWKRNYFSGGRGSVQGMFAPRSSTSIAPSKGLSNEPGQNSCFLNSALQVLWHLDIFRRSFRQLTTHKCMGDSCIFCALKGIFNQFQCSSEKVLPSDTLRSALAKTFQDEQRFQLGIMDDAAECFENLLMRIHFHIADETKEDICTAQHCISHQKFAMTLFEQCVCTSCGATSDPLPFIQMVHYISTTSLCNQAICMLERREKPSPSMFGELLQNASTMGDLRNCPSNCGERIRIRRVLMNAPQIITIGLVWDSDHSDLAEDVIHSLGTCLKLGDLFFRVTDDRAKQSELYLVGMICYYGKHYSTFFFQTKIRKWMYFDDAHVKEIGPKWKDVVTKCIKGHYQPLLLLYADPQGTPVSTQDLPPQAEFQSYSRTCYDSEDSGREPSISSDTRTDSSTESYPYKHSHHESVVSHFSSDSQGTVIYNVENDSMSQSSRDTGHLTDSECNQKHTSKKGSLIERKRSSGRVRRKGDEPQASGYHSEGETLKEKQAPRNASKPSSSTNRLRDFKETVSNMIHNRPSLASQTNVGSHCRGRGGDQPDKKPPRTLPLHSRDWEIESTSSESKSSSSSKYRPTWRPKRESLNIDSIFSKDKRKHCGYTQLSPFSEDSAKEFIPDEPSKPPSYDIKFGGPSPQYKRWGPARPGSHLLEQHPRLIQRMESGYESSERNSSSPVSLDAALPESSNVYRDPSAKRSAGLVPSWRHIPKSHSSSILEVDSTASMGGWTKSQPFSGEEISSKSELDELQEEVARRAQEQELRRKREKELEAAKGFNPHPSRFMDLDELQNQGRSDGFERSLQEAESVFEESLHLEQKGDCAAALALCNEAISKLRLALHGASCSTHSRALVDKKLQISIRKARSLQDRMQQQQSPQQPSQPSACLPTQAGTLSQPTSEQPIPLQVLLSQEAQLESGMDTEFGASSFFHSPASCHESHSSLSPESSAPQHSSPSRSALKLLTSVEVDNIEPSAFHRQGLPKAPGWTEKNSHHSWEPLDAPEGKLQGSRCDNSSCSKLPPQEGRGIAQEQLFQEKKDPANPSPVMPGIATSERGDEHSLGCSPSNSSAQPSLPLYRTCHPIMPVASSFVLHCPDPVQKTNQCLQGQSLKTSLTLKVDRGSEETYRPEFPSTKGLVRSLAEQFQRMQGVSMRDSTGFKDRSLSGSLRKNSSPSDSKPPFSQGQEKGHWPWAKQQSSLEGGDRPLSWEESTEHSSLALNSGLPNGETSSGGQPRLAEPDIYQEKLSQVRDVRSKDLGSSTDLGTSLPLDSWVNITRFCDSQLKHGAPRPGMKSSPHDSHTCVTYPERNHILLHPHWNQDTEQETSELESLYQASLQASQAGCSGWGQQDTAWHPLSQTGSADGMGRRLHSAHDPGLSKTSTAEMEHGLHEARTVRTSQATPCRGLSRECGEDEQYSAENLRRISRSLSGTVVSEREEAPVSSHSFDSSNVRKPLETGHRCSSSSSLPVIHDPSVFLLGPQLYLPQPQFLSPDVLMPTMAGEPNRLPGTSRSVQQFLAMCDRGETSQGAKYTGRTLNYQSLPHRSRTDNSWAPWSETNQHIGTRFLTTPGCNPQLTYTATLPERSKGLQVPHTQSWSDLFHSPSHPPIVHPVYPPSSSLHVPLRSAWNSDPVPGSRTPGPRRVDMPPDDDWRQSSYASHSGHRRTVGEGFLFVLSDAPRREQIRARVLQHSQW
USP46, sequence (P62068 whole entry): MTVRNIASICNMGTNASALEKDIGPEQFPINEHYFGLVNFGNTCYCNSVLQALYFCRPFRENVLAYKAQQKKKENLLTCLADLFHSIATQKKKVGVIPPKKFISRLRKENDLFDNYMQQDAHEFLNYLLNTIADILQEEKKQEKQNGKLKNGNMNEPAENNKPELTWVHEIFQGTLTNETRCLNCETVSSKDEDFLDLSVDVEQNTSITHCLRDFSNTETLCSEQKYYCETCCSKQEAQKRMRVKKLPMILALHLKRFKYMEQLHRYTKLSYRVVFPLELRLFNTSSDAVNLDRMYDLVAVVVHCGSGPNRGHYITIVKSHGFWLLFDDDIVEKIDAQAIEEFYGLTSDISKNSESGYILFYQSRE

O=C(CCl)N1CCC(OCc2ccccc2F)CC1
inactive: [1] 0.919 | [2] 0.155 | [3] -0.138 | [4] -0.151 | [5] 0.445 | [6] -0.235 | [7] -0.391 | [8] 0.124 | [9] -0.0279 | [10] 0.075
